# In all, about 300,000 compounds went through this assay and about 4,000 (1.3%) were called active.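 The calls were made as follows: active = mean replicate score, as percent of positive control median, at least 50; inconclusive = mean below 50 but one replicate at or above 50; inactive = mean and every replicate below 50.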 The list comes from a sample in which actives are over-represented; it also holds similar structures and randomly drawn compounds.
# Test: kanamycin survival loss of SKKanGAS strain – BacTiter-Glo luminescence, streptokinase expression inhibitor project, primary screen (AID 1662);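 also: strain carries kanamycin resistance gene driven by streptokinase promoter and grows in 40 µg/ml kanamycin; loss of luminescence reflects streptokinase promoter inhibition or plain growth inhibition; 0% = median of DMSO wells and 100% = positive control at its reference dose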
# Conditions: S. pyogenes SKKanGAS, kanamycin growth, 6 h, at 7.5 µM, stronger effect = higher value
row,SMILES,inhibition
1,COc1ccc(C(=O)/C=C/c2ccc(-c3ccccc3)cc2)cc1CSCC(=O)O,51.6% (active)
2,COc1cccc(/C=N/NC(=O)c2[nH]nc3c2CCc2ccccc2-3)c1O,79% (active)
3,Oc1cccc2ccc(/C=C/c3ccc(Br)s3)nc12,77.1% (active)
4,CC(C)S(=O)(=O)c1csc(NC(=O)Nc2ccc(Cl)cc2)c1Cl,60% (active)
5,CC(C)c1ccccc1OCC(O)CN(CC(O)COc1cccc2ccccc12)C(C)C (configuration not stated),97.9% (active)
6,NCC(=O)c1cccc2ccc[n+]([O-])c12,-3.82% (inactive)
7,COc1ccc(Cl)cc1C(=O)NNC(=S)NC(=O)/C=C/c1ccco1,80.2% (active)
8,COc1ccc(C2CC(c3ccc(C)cc3)Nc3ncnn32)cc1 (configuration not stated),-7.13% (inactive)
9,O=C(NCc1nnc(SCC(=O)N2CCCc3ccccc32)o1)c1ccccc1F,3.7% (inactive)
10,COC(=O)N/N=C/c1ccc(/C=N/NC(=O)OC)cc1,-10.9% (inactive)
11,CN(C)S(=O)(=O)c1cccc(-c2nn(-c3ccccc3)cc2/C=C2\SC(=S)N(CC(=O)O)C2=O)c1,25.2% (inactive)
12,COc1ccc(Sc2nc(-c3ccccc3)ncc2OC)cc1,0.835% (inactive)
13,CCCCCCc1ccc(O)cc1O,9.42% (inactive)
14,O=C(NCC(c1cccs1)N1CCOCC1)c1cc(-c2ccccn2)nc2ccccc12 (configuration not stated),-7.21% (inactive)
15,c1ccc2sc(NN=C3CCCC3)nc2c1,18.5% (inactive)
16,N=c1c2c(-c3ccccc3)c(-c3ccccc3)n(Cc3ccccc3)c2ncn1CCCO,-1.98% (inactive)
17,CCCCCCn1cc(C(=O)O)c(=O)c2cc(F)c(N3CCCCC3)cc21,10% (inactive)
18,CCOC(=O)c1c(-c2ccccc2)oc2ccc(OCC(N)=O)cc12,-10.7% (inactive)
19,COc1cc(/C=C(\C#N)c2nc3c(s2)CC(C)CC3)ccc1O (configuration not stated),10.1% (inactive)
20,Cc1cccc(-c2nc3ccccc3c(=O)n2NC(=O)Cc2ccc(Cl)cc2)c1,-2.71% (inactive)
21,O=C(C[n+]1ccccc1)N/N=C/c1ccc(O)cc1,-9.65% (inactive)
22,CN1CCC(CN)(N2CCN(c3ccccc3)CC2)CC1,-3.22% (inactive)
23,Oc1ccc(/C=N/Nc2ccc(C(F)(F)F)cn2)cc1O,-9.78% (inactive)

row,SMILES,inhibition
1,CCCCCC(O)c1cccc(OCc2ccc3ccccc3n2)c1 (configuration not stated),15.6% (inactive)
2,N=c1c2c(-c3ccccc3)c(-c3ccccc3)oc2ncn1Cc1ccco1,63.5% (active)
3,CC(C)=N/N=C1/NC(=O)C(Cc2ccccc2)S1 (configuration not stated),0.633% (inactive)
4,Cc1ccc(-n2[nH]c(C)c(/C=N/NC(=O)c3cccc([N+](=O)[O-])c3)c2=O)cc1C,91.5% (active)
5,Cn1cccc1C(=O)N1CCc2ccccc2C1,10.2% (inactive)
6,C=Cc1ccc(C(=O)N2CCCC(CCC(=O)N3CCN(c4ccccn4)CC3)C2)cc1 (configuration not stated),4.83% (inactive)
7,N#Cc1c(-c2ccccc2)nc(SCc2ccc([N+](=O)[O-])cc2)[nH]c1=O,15.1% (inactive)
8,Oc1c(CN2CCN(c3ccc(F)cc3)CC2)cc(Cl)c2cccnc12,81.2% (active)
9,Cc1cc(C)c2nc(N(CCN(C)C)C(=O)/C=C/c3cccs3)sc2c1,3.15% (inactive)
10,Cc1ccc2sc(NNC(=O)c3ccc4c(c3)OCCO4)nc2c1C,52.7% (active)
11,CC(C)COC(=O)n1c(=O)oc2ccc(S(=O)(=O)N3CCCCC3)cc21,-4.31% (inactive)
12,Cn1c(-c2ccc(C(=O)c3ccccc3)s2)nc2ccccc21,-1.65% (inactive)
13,CCOC(=O)C1=C(C)N=C2c3ccccc3C(=O)C2C1c1ccc(Br)cc1 (configuration not stated),38.8% (inactive)
14,CN(C)CCn1c2c(c(SCC(=O)Nc3ccccc3C(F)(F)F)nc1=O)CCCC2,-16.8% (inactive)
15,CC(NS(=O)(=O)c1ccc(Br)cc1)C(=O)NCC1CCCO1 (configuration not stated),-0.664% (inactive)
16,O=C(CCCCCn1c(=S)[nH]c2cc3c(cc2c1=O)OCO3)N1CCN(c2ccc(F)cc2)CC1,4.31% (inactive)
17,Cc1ccsc1C(=O)OCC(=O)c1cc2ccccc2o1,49.9% (active)
18,O=C(O)c1cccc(N=NN2CCCCCC2)c1,5.53% (inactive)
19,O=C(NC1CCN(C(=S)NCc2ccco2)CC1)c1ccc(F)cc1,13.3% (inactive)
20,Cc1ccc2c(c1)c1ncnc(N3CCc4ccccc4C3)c1n2C,47.1% (inactive)
21,COc1ccc(S(=O)(=O)N2CCCCC2)cc1NC(=O)C1CC(=O)N(c2ccc3c(c2)OCCO3)C1 (configuration not stated),14.5% (inactive)
22,CCc1ccc2nc3sc(C(=O)Nc4nnc(CC)s4)c(N)c3cc2c1,95.3% (active)
23,Cn1c(NC(=O)c2ccccc2)nc2ccccc21,51.2% (active)

row,SMILES,inhibition
1,C=CCn1c(SCC(=O)/C(C#N)=C(\C)N)nc2sc(C)c(C)c2c1=O,58.1% (active)
2,Cc1cccc(N2CCN(C(=O)c3cnn4c(C(F)F)cc(-c5ccccc5)nc34)CC2)c1C,38.6% (inactive)
3,O=C(Nc1ccc(F)cc1)c1ccc(S(=O)(=O)NCc2cccnc2)cc1,-0.655% (inactive)
4,CSCCC(NC(=O)COc1ccccc1)C(=O)OCC(=O)c1cc2ccccc2o1 (configuration not stated),-0.0582% (inactive)
5,COCCNC(=S)N(CCc1c(C)[nH]c2ccc(C)cc12)Cc1cccnc1,8.58% (inactive)
6,CCc1c(O)cc2n(c1=O)-c1ccccc1C2(C)C,17.4% (inactive)
7,O=c1cc(C(F)(F)F)[nH]c(=O)n1C1CCCCC1,11.3% (inactive)
8,CCOC(=O)C1=C(c2ccc(OC)cc2)C(=O)c2ccccc2C1=O,54.9% (active)
9,CCOC(=O)c1c(-c2ccc(C)cc2)csc1/N=C(\C)C1=C(O)c2ccccc2C1=O,8.34% (inactive)
10,COc1ccc(NC(=O)CN(C)C(=O)/C=C/c2cn(Cc3ccccc3)nc2-c2cccnc2)cc1,18.3% (inactive)
11,Cc1ccc(Nc2nc(-c3ccc(O)cc3O)cs2)nc1,20.8% (inactive)
12,O=C(NCC(=O)N1CCN(c2ccccc2O)CC1)c1ccc2ccccc2c1,11.7% (inactive)
13,CCCCCCCCCCCCN1C(=O)CSC1c1cccnc1 (configuration not stated),49.9% (active)
14,COc1cccc(CSc2nc3nc(C)cc(C)n3n2)c1,3.04% (inactive)
15,CC(C)(C)NC(=O)c1cccc(NC(=O)Cc2ccc(Br)cc2)c1,0.415% (inactive)
16,Nc1ccc(S(=O)(=O)Nc2nccc(/C=C/c3ccc(Br)s3)n2)cc1,2.22% (inactive)
17,COC(C/C=C/C(=O)[C@@H](C)OCc1ccccc1)OC,-2.55% (inactive)
18,COCc1c(C(=O)OCc2c(C)noc2C)oc2ccccc12,2.6% (inactive)
19,CC(=O)N1CCOc2ccc(S(=O)(=O)N3CCN(c4cccc(C(F)(F)F)c4)CC3)cc21,2.46% (inactive)
20,Cc1ccccc1NCC(=O)N/N=C\c1ccc([N+](=O)[O-])s1,7.47% (inactive)
21,COC(=O)c1ccc([C@@H](O)[C@H](C)C(=O)CC(=O)OC(C)(C)C)cc1,-0.38% (inactive)
22,O=C(CN1C(=O)/C(=C/c2ccccc2F)Sc2ccccc21)NCc1cccnc1,-8.35% (inactive)
23,Cc1ccc(C2CCN(C(=S)Nc3cccc(Cl)c3)C2)cc1 (configuration not stated),14.8% (inactive)

row,SMILES,inhibition
1,COc1cc(-c2cc(C(=O)OCC(=O)Nc3ccc4c(c3)OCO4)c3ccccc3n2)cc(OC)c1OC,13.9% (inactive)
2,CCCCCCCCc1c(O)nc(-n2[nH]c(C)c(CCO)c2=O)[nH]c1=O,9.64% (inactive)
3,COc1ccccc1NC(=O)c1cc(N2C(=O)C3C4CCC(C4)C3C2=O)ccc1Cl (configuration not stated),-15.7% (inactive)
4,Cc1ccc(C)c(N2CCN(C(=O)CCCCCn3c(=S)[nH]c4ccc(N5CCOCC5)cc4c3=O)CC2)c1,50.8% (active)
5,COc1ccccc1NC(=O)CSc1nc2sc(C)c(C)c2c(=O)n1Cc1ccco1,52.6% (active)
6,CCCNC(=O)C(=O)Nc1cc2c3c(c1)CCC(=O)N3CCC2,-4.99% (inactive)
7,c1ccc(-c2nc(NCc3ccco3)c3ccccc3n2)cc1,-7.68% (inactive)
8,CCCN(CC(=O)Nc1ccccc1OC)C(=O)CCC(=O)c1ccc(F)cc1,-6.42% (inactive)
9,CN1C(=O)/C(=C\c2ccc(-c3ccccc3)o2)SC1=S,7.05% (inactive)
10,COc1ccc(S(=O)(=O)NCC(=O)NC2CC2)cc1OC,-2.16% (inactive)
11,C/[N+]([O-])=C\c1ccc([N+](=O)[O-])o1,1.43% (inactive)
12,Cc1nn(-c2ccccc2)c2sc(C(=O)N(Cc3ccco3)C(C)C(=O)NC(C)(C)C)cc12 (configuration not stated),6.98% (inactive)
13,CC1CN(C(=S)Nc2ccccc2F)CC(C)O1 (configuration not stated),-2.73% (inactive)
14,NC(=O)c1nsc(C(=O)N(CC(=O)NCc2ccc(F)cc2)Cc2ccco2)c1N,0.443% (inactive)
15,Cc1cccc(NC(=S)Nc2ccc(Br)cc2)c1,5.45% (inactive)
16,O=C(/C=C/c1ccc([N+](=O)[O-])o1)NNC(=O)c1ccc(F)cc1,52.7% (active)
17,CCOc1cc(-c2cc(-c3ccc(NC(C)=O)cc3)nc(N)c2C#N)ccc1O,83.8% (active)
18,Cc1ccc(S(=O)(=O)N2CCOCC2)cc1C(=O)Nc1ccccc1N1CCCC1,-4.42% (inactive)
19,COC(=O)CNC(c1ccccc1Cl)c1cc(Br)ccc1NC(=O)CCN1CCOCC1 (configuration not stated),-3.8% (inactive)
20,Cc1ccsc1C(=O)OCC(=O)c1cc(C)n(CC2CCCO2)c1C (configuration not stated),9.42% (inactive)
21,CSCc1nnc(NC(=O)c2ccc(S(=O)(=O)N3CCCCC3C)cc2)o1 (configuration not stated),39.4% (inactive)
22,CCc1nnc(NC(=O)c2sc3nc(C)cc(COC)c3c2N)s1,8.09% (inactive)
23,Cc1ccc(OCC(=O)NCCCNC(=O)c2ccco2)cc1C,2.37% (inactive)

# Reference: PubChem BioAssay AID1662 (Broad Institute, 2009)
